Screening results deposited in PubChem BioAssay by several laboratories.
An excerpt weighted towards active compounds, which were near 2.2% of everything screened.
VLA-4 inh = inhibition in a human VLA-4 binding assay; VLA-4 expressing cells, ligand binding flow cytometry; inhibition, % (about 7 µM as worked out from the volumes in the protocol); P13612; 0.2% of 330,000 active; in the data active = inhibition above about 50%
Target sequence (P13612 whole entry, looked up): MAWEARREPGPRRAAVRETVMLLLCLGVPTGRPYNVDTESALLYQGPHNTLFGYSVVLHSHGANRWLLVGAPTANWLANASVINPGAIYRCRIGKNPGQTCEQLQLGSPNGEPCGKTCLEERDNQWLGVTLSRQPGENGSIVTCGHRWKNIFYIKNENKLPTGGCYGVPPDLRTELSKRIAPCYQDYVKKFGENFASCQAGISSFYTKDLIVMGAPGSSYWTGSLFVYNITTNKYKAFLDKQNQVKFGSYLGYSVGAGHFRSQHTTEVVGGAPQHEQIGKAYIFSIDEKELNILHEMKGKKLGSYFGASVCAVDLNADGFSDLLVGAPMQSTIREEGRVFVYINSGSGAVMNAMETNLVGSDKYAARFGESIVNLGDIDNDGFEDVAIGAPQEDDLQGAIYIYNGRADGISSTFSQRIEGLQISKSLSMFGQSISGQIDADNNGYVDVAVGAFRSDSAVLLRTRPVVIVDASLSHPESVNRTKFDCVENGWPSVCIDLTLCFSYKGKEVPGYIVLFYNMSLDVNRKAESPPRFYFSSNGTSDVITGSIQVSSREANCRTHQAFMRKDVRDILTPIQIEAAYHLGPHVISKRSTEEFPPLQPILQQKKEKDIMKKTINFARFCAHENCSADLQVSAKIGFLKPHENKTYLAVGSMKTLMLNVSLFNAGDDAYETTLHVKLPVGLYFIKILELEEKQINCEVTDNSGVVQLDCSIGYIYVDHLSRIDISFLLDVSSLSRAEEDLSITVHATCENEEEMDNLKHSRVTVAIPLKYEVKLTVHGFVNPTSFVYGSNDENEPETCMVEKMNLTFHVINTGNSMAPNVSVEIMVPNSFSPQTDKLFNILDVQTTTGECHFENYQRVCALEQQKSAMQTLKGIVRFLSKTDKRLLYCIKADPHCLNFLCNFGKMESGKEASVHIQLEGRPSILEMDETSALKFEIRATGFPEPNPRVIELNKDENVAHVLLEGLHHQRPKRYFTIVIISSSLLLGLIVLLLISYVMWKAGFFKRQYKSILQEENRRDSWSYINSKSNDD
AI-2 QS mod = modulators of Vibrio harveyi AI-2 quorum sensing system; Vibrio harveyi JMH597 AI-2 luminescence/OD600 ratio, 9 h; hits give low values; strain lacks LuxN and CqsS sensors; 0 = neutral-control median; activity change, % at 7.5 µM; 0.4% of 300,000 active; AID 2094; in the data active = activity change below about -75%, passing the limit was not always enough;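 also: luminescence divided by OD600 gain over 9 h not by final OD600 alone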
CHT allo act = allosteric activators of human choline transporter CHT. 0.49% of 310,000 active. CHT-expressing cells, membrane potential dye, choline EC20; hits give high values; LV-AA mutant CHT in HEK293 cells. B-score at 10 µM. AID 488977;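 active = initial fluorescence not abnormally high and integrated response B-score, plate-corrected, over 3 SD above library mean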
CHT block = inhibitors of human choline transporter CHT; CHT-expressing cells, membrane potential dye, choline response; hits give low values; 0.86% of 310,000 active; B-score at 10 µM; Q9GZV3;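 active = B-score over 3 SD under the library average, and starting fluorescence ratio not unusually high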;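 also: choline stimulus applied at its EC90 after an EC20 pre-addition; B-score computed on integrated fluorescence ratio after choline addition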
HIF act = HIF pathway transcriptional activation; U2OS HRE-luciferase reporter, luminescence; normalized: DMSO 0%, desferrioxamine 100%; activation, % at 7.5 µM (by protocol); 0.32% of 300,000 active;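 active = mean activation of at least 10% of the iron chelator positive control signal, with at least half of replicates also reaching 10%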
Platelet DG rel = platelet dense granule release activity. human platelet-rich plasma, SFLLRN dense granule ATP release, luminescence. inhibition, %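 (compounds screened at 7.5 µM in platelet-rich plasma)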. 0.22% of 300,000 active;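 active = mean replicate score, as percent of positive control, at or above 50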
VLA-4 allo CP = human VLA-4 allosteric modulation in cherry picked compounds; shares compounds with VLA-4 inh; U937 cells, HUTS-21 LIBS mAb binding, flow cytometry; LDV ligand present at threefold Kd; inhibition, % at 6.7 µM; 2% of 1,300 active; in the data active = inhibition above about 40%;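 also: 0% = ligand without compound and 100% = no ligand background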
Starred values were filed as active, the others as inactive; i = inactive; . = no result shown.

SMILES	VLA-4 inh	AI-2 QS mod	CHT allo act	CHT block	HIF act	Platelet DG rel	VLA-4 allo CP
Cc1ccc(NS(=O)(=O)c2ccc(-c3cnc(C4CC4)o3)cc2)c(C)c1	55*	7	i	i	0	7	47*
COc1ccc(Cl)cc1NC(=O)CSc1nnc(-c2ccco2)o1	1	17	i	i	0	-8	.
COc1ccc(C(=O)N2CCC(C(=O)Nc3ccccc3OC)CC2)cc1	57*	8	i	i	0	3	-2
CCC(Cc1ccccc1)NC(=O)c1ccc2nc(N3CCOCC3)sc2c1 (centres undefined)	10	8	i	i	0	0	3
CN1CCN(c2ccccc2NC(=O)c2ccc(-c3ccccc3)cc2)CC1	20	12	i	i	-1	0	.
COc1cc(C(=O)N2CCC(C(=O)Nc3cccc(C(C)=O)c3)CC2)cc(OC)c1OC	94*	28	i	i	0	2	6
O=C(O)c1ccc(N/N=C/C=C/c2ccc([N+](=O)[O-])o2)cc1	-42	.	i	i	-1	0	.
C/C(CC(=O)Nc1cccc2c1CCCC2)=N\NC(=O)c1cccc2ccccc12	43	5	i	i	1	5	2
Cc1ccccc1Nc1nc(N)nc(CSc2ccc(F)cc2)n1	8	1	i	i	4	-1	.
C=CCNc1nc(N)c([N+](=O)[O-])c(NCCO)n1	-3	29	i	i	0	-4	.
Cc1noc(C)c1COc1ccc(C(=O)NCCc2ccc(F)cc2)cc1	50*	.	.	.	.	.	12
CC1CCN(C(=O)c2cc(S(=O)(=O)N3CCOCC3)ccc2N2CCCC2)CC1	21	.	.	.	.	.	.
COc1cccc2cc(C(=O)NCCN3CCOCC3)c(=O)oc12	41	9	i	i	-2	.	-18
CCOC(=O)C1CCN(CC(=O)Nc2ccc(S(=O)(=O)N3CCC(C)CC3)cc2)CC1	14	26	i	i	-6	0	.
Cn1cc(CNC(=O)CC2C(=O)NCCN2CC(C)(C)C)cn1 (centres undefined)	22	14	i	i	0	-2	.
CN(CC(=O)Nc1ccccc1C(F)(F)F)C(=O)Cn1c(=O)oc2ccccc21	6	.	i	i	0	-22	1
CCCCC(=O)NC(c1ccco1)c1cc(Cl)c2cccnc2c1O (centres undefined)	-12	-18	i	i	0	-3	.
Cc1ccccc1-c1noc(-c2ccc(Cl)cc2)n1	-4	23	i	i	3	5	.
O=[N+]([O-])c1ccccc1Oc1ncccc1[N+](=O)[O-]	72*	29	i	i	0	7	10
O=S(=O)(Nc1nc2ccccc2s1)c1cc(F)ccc1F	8	32	i	i	0	-2	.
CC1=NN(C(=O)c2ccc(Cn3nc(C)c([N+](=O)[O-])c3C)cc2)C(O)(C(F)(F)F)C1 (centres undefined)	23	-1	i	i	0	-5	.
O=C(c1cc(-c2ccc(Br)cc2)nc2ccccc12)N1CCN(c2ccccc2O)CC1	5	3	i	i	1	19	-10
CCCCn1c(SCC2CCCO2)nc2cc(S(N)(=O)=O)ccc21 (centres undefined)	0	27	i	i	0	-10	.
CCC(=O)NC(Nc1sc2c(c1C(=O)OC)CCN(C)C2)(C(F)(F)F)C(F)(F)F	9	20	i	i	1	3	.
O=C(NCc1cccc(C(F)(F)F)c1)c1cc(Cl)cc(Cl)c1	0	23	i	i	-4	1	.
SMILES	VLA-4 inh	AI-2 QS mod	CHT allo act	CHT block	HIF act	Platelet DG rel	VLA-4 allo CP
Cc1ccc(NC(=O)C(C)c2ccc(-c3ccccc3)c(F)c2)cc1 (centres undefined)	88*	9	i	i	0	3	-1
O=C(CCCN1C(=O)C(c2ccccc2)Oc2cccnc21)NCCc1ccc(Cl)cc1 (centres undefined)	0	10	i	i	0	-7	.
CCCCCc1cc(=O)oc2c(C(CCN3CCCCC3)c3ccc4c(c3)OCO4)c(OC)cc(OC)c12 (centres undefined)	3	27	i	i	-1	0	.
Cc1ccc(C)c(N2CCN(C(=O)c3ccc4nc(N5CCOCC5)sc4c3)CC2)c1	4	53	i	i	0	-13	-1
CC(C)Oc1ccccc1C1CC(=O)Nc2cc3c(cc21)OCO3 (centres undefined)	57*	17	i	i	0	-6	42*
CCOc1ccccc1N1CCN(C2=C(NS(=O)(=O)c3cccs3)C(=O)c3ccccc3C2=O)CC1	2	24	i	i	0	1	.
CCCC[C@@H]1CNC(=O)C(=O)N1CCCc1cc(OC)c(OC)c(OC)c1	58*	18	i	i	0	0	-1
CC(C)(C)c1ccc(C(=O)Nc2ccc(F)cc2)s1	-11	5	i	i	1	14	.
CN1CCN(CCCNC(=O)Nc2ccc([N+](=O)[O-])cc2)CC1	4	5	i	i	-1	-1	.
CCCC[C@@H]1C=C(C(=O)O)[C@H](c2ccc3c(c2)OCO3)N1S(=O)(=O)c1ccc(C)cc1	6	.	.	.	.	.	-3
CN(C(=O)COC(=O)c1ccc2c(c1)OCO2)C1CCS(=O)(=O)C1 (centres undefined)	93*	9	i	i	0	0	0
COc1ccc(-n2c(=S)[nH]c3cc(C(=O)NCCCN4CCOCC4)ccc3c2=O)cc1OC	56*	12	i	i	1	1	-9
CCCCn1c(N)c(N(CCOC)C(=O)C2CC(=O)N(c3cccc(SC)c3)C2)c(=O)[nH]c1=O (centres undefined)	1	8	i	i	0	-4	.
CCc1cccc(C)c1NC(=O)c1ccc2nc(N3CCOCC3)sc2c1	50*	18	i	i	0	-24	4
CSc1nn2cc(CCN3CCOCC3)c(-c3ccc(F)cc3)nc2c1C#N	1	17	i	i	0	1	.
CN1CCN(c2ccc(Cl)cc2NC(=O)c2ccc(S(=O)(=O)N3CCCCCC3)cc2)CC1	13	4	i	i	0	3	.
CC1CN(CCOCCSc2ccccc2)CC(C)O1 (centres undefined)	46	17	i	i	0	1	2
COc1cccc(-n2c(Cc3cc(=O)[nH]c(=O)[nH]3)nnc2SCC(=O)N2CCCCCC2)c1	-5	.	i	i	.	.	9
CC(C)CNC(=O)NC1C(NC(=O)NCC(C)C)N(C)C(=O)N1C (centres undefined)	6	42	i	i	0	1	.
COc1ccc(-c2sc3cc(OC)ccc3c2-c2ccc(OCCN3CCOCC3)cc2)cc1	.	.	.	.	.	.	0
